KB-V1 cytotox – KB-V1 MDR subline cytotoxicity; KB-V1 MDR cells viability, CellTiter-Glo, 72 h; Potency, µM (highest dose often 46.1 µM), hits mostly cytotoxic; 3.4% of 400,000 active; AID 1347076; note: % is set by controls: 0 for no effect and ±100 for the full control effect; nearly all actives have a fitted effect of over 60% in size
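Readout: CellTiter-Glo luminescence, 10 min after addition. Cells: KB-V1 MDR subline, 72 h at 37 degrees C with compound. Analysis: corrected, normalized data fitted to concentration-effect curves.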
SW480 rereplic – DNA re-replication induction in SW480 cells; 1.8% of 340,000 active; Potency, µM (titrated, usually from 46.1 µM), for inactives: top-dose re-replication activation, actives largely listed as activators; SW480 DNA re-replication, Hoechst DNA content imaging, 48 h; note: % of control where 0% means no effect; nearly all actives have a fitted effect of over 55% in size
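SW480 cells exposed to compounds for 48 hr at 37 C, 5% CO2, then Hoechst-stained 40 min. Nuclear DNA content imaged by fluorescence scanning (405 nm excitation, 500-530 nm emission); re-replication scored as increased high-intensity nuclei.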
MCF10A rerep – DNA re-replication induction in MCF 10a cells. AID 624296. MCF 10A DNA re-replication, Hoechst nuclear intensity, 48 h. 2.9% of 350,000 active. Potency, µM (doses to about 46.1 µM), without a hit: at the highest dose activity, positive = re-replication, usual class: activators; note: % of control where 0% means no effect; nearly all actives have a fitted effect of over 50% in size
HT1080 IDH1KD tx – kills HT-1080 cells with IDH1 knockdown. 2% of 360,000 active. HT-1080 IDH1 knockdown viability, ATP luminescence, 48 h. Potency, µM (top dose mostly 46.1 µM), for the others: at the top dose activity, negative = toxicity, hits mostly cytotoxic;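 note: 0% = DMSO wells and -100% = cell-free medium wells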
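Knockdown cells (IDH1KD HT-1080) received compounds 2 h after plating at 750 cells/well and were kept 48 h at 37 °C in 5% FBS RPMI. A CellTiter-Glo luminescence read gave % activity for curve fitting.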
KB-3-1 tox – KB-3-1 parental cell cytotoxicity; 1.4% of 400,000 active; KB-3-1 viability, CellTiter-Glo ATP luminescence, 72 h; Potency, µM (doses to about 46.1 µM), hits mostly cytotoxic; note: % is set by controls: 0 for no effect and ±100 for the full control effect; nearly all actives have a fitted effect of over 60% in size
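Screening of KB-3-1 cells (DMEM, 10% FBS, phenol-red free) ran from lowest to highest compound concentration; after 72 h at 37 °C viability was read luminescently and curves fitted.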
HT1080NT lethal – kills 2HG-producing HT-1080-NT fibrosarcoma cells; 1.6% of 360,000 active; Potency, µM (series often up to 46.1 µM), for the others: at the top dose activity, negative = less viability, actives largely listed as cytotoxic; AID 686970; HT-1080-NT fibrosarcoma viability, CellTiter-Glo ATP luminescence, 48 h;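 note: NT is the 2HG producing partner of a matched IDH1 knockdown line; 0% = DMSO-treated cells and -100% = media-only wells without cells; nearly all actives have a fitted effect of over 55% in size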
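HT-1080-NT; 750 cells/well; 5% FBS RPMI; 48 h compound, 37 degrees C; CellTiter-Glo luminescence; curve fitting and curve-class assignment.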
Starred values were filed as active, the others as inactive; i = inactive; ? = inconclusive; nt = no result shown; [ ] = another dose, or the depositor's remark. This is a sample that favours compounds with a hit; in the whole collection about 7.9% have one here. Calls come from the whole dose curve; as a rule, active = well fitted curve in the direction sought with a large enough effect; inconclusive = small, poorly fitted or top-dose-only effect, or another doubt; inactive = no such curve, though single readings can be large; an effect the other way counts as inactive or inconclusive. Potency is the fitted concentration of half-maximal effect.

SMILES	KB-V1 cytotox	SW480 rereplic	MCF10A rerep	HT1080 IDH1KD tx	KB-3-1 tox	HT1080NT lethal
CCc1ccc(N2C(=O)NC(=O)/C(=C\C=C\c3ccco3)C2=O)cc1	?	18µM*	23µM*	-12%	?	0%
COC(=O)C1=C(c2cccc(C#N)c2)C[C@@H]2CC[C@H]1N2C(=O)NCCc1ccccc1	i	-3%	-11%	-3%	i	-22%
CN1CCc2cc(O)cc3c2[C@H]1Cc1ccc(O)c(O)c1-3	i	?	?	5.8µM*	i	8.2µM*
O=C(c1ccccc1)C(Cc1ccccc1)N1CCOCC1 (stereo unspecified)	18µM*	-2%	6%	16%	i	8%
C[C@]12C=CC(=O)C=C1CC[C@@H]1[C@@H]2CC[C@@]2(C)[C@H]1CC[C@]2(C)O	nt	0%	16%	nt	nt	nt
COc1ccc(C(C)=O)cc1COC(=O)c1ccc2ccccc2n1	i	2%	-35%	5%	i	9%
CCOc1ccc(CN(CCc2ccc3c(c2)OCO3)Cc2cccc(OC)c2)cc1	?	nt	nt	nt	i	nt
COc1ccc(-c2nc(CN3C(=O)CN=C(c4ccccc4)c4ccccc43)c(C)o2)cc1	?	nt	nt	nt	15µM*	nt
COC(=O)c1cn(S(=O)(=O)c2ccccc2)c2ccccc12	i	?	26µM*	-5%	i	-7%
CC[C@@H]1[C@@H]2C[C@H]3[C@H]4N(C)c5ccccc5[C@@]45C[C@@H]([C@@H]2[C@@H]5O)N3[C@H]1O	nt	-3%[20.6 µM]	1%[20.6 µM]	nt	nt	nt
CCOC(=O)[C@]12Cc3cc(Cl)ccc3[C@H]1N(CC(=O)OC)C(=O)c1ccccc12	12µM*	nt	nt	7.3µM*	3.7µM*	5.8µM*
O=C1NC(=O)N(Cc2ccccc2)C(=O)/C1=C\c1ccco1	i	12%	16%	-14%	i	-25%
C=CCc1cc(C=C2C(=O)N(C)C(=O)N(C)C2=O)cc(OCC)c1OCc1ccccc1	16µM*	4%	?	?	?	?
O=[N+]([O-])c1c(Cl)cccc1-c1c[nH]cc1Cl	nt	14%	?	nt	nt	nt
CC[C@H]1CN2CCc3cc(OC)c(OC)cc3[C@H]2C[C@@H]1C[C@@H]1NCCc2cc(OC)c(OC)cc21	nt	?	34%	nt	nt	nt
O=C1NC(=O)N(c2ccccc2)C(=O)/C1=C\c1ccc([N+](=O)[O-])s1	i	21µM*	?	-2%	i	4%
CCC(=O)O[C@@](Cc1ccccc1)(c1ccccc1)[C@@H](C)CN(C)C	nt	1%[20.6 µM]	-3%[20.6 µM]	nt	nt	nt
CCCCCCCCCCCCCCCC[N+](C)(C)C	i	?	?	?	?	12µM*
C#CC(C)(O)CC (stereo unspecified)	nt	0%	11%	nt	nt	nt
COc1cccc2c1C(=O)c1c(O)c3c(c(O)c1C2=O)CC(O)(C(C)=NO)CC3OC1CC(N)C(O)C(C)O1 (stereo unspecified)	i	-3%	-17%	10µM*	?	?
CC(=O)O[C@H]1CC[C@@]2(C)C(=CC[C@@H]3[C@@H]2CC[C@]2(C)C(=O)CC[C@@H]32)C1	?	-22%	-3%	6%	i	?
Cc1[nH]n(-c2ccccc2)c(=O)c1C(c1ccc([N+](=O)[O-])cc1)c1c(C)[nH]n(-c2ccccc2)c1=O	i	-11%	23µM*	5%	?	0%
ClCCN(CCCl)c1ccc(-n2cnc3c(Cl)ncnc32)cc1	i	8.2µM*	2.9µM*	23µM*	?	?
